Compound activity from PubChem BioAssay.
In the library only some 4.5% were active in any assay of this set; here they are far more common.
697 NFkB inh = inhibitors of PMA/ionomycin-induced NF-kB reporter, 697 cells, primary screen, B-cell NF-kB inhibitor project, cell-based, luminescence, uHTS. 697 B-cell NF-kB luciferase reporter, 16 h. inhibition, % at 4 µM. 330,000 tested, 0.33% active. AID 435022, 2010; in the data active = inhibition above about 35%
CSC inhib = cancer stem cell viability inhibitors, primary screen, luminescence. inhibition, % at 7.5 µM. 300,000 tested, 1.1% active. cancer stem cell-like cells viability. AID 2717, 2010; in the data active = inhibition above about 75%; inconclusive = no clear call, values can overlap the other calls; tested in HMLE shEcad cells
Mdm2 MdmX PPI = inhibitors of human Mdm2-MdmX association, primary screen, cell-based, luminescence, split luciferase, SaOS-2, uHTS | Protein Mdm4 (Homo sapiens) + E3 ubiquitin-protein ligase Mdm2 (Homo sapiens), … | SaOS-2 split-luciferase Mdm2/MdmX complementation | inhibition, % at 8 µM | 330,000 tested, 3% active;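 active = inhibition of at least 50% at 8 µM in the primary screen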
Target sequence (O15151 whole entry, looked up): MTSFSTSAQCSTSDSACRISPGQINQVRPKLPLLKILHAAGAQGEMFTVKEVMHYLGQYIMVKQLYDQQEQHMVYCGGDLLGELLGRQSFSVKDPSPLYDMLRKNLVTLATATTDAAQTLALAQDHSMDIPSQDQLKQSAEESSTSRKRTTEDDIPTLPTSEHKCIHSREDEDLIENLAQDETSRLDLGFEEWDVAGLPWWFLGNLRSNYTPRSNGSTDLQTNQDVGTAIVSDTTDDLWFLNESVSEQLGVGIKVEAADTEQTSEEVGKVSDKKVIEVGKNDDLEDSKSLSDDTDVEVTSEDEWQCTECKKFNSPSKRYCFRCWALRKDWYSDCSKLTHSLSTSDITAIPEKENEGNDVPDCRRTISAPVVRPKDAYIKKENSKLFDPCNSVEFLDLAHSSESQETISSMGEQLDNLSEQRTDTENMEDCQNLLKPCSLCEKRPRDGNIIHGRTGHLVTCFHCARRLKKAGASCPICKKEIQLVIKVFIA
Target sequence (Q00987 whole entry, looked up): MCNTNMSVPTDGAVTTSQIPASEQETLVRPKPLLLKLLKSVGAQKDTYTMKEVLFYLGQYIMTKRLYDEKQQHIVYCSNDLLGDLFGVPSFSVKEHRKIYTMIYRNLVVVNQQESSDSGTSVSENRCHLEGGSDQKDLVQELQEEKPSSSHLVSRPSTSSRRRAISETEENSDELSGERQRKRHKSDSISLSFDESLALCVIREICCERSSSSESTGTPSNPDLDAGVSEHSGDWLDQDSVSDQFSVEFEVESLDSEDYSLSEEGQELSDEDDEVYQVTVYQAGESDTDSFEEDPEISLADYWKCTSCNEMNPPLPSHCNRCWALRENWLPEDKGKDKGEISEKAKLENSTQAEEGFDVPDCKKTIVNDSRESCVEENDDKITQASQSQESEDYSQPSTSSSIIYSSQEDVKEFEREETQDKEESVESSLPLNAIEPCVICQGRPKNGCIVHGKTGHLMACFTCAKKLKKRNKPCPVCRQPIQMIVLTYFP
aSyn 5UTR inh = MLPCN primary screen, SNCA 5' untranslated region | alpha-synuclein 5'UTR reporter, inhibitor activity | inhibition, % (tested at 7.5 µM) | 300,000 tested, 0.82% active; in the data active = inhibition above about 60%; inconclusive = no clear call, values can overlap the other calls;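 also: H4 neuroglioblastoma cells stably carrying SNCA 5'UTR luciferase fusion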
Gli-Sufu antag = Gli-Sufu pathway antagonists, primary screen, luciferase luminescence, Sufu-KO-LIGHT cells, uHTS | Sufu-KO-LIGHT fibroblasts, Gli luciferase reporter luminescence | inhibition, % at 5 µM | 340,000 tested, 0.74% active | AID 588413, 2011;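 active = inhibition above about 55%, limit read from the data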
Jurkat NFkB inh = inhibitors of induced NF-kB luciferase reporter, primary screen, TCR NF-kB activation inhibitor project, cell-based, luminescence, uHTS; Jurkat, PMA/ionomycin-induced NF-kB luciferase reporter; inhibition, % at 4 µM; 330,000 tested, 0.53% active; AID 435003, 2010; in the data active = inhibition above about 50%
Mdm2 MdmX conf = Mdm2-MdmX complex disruptors, retested hits, confirmation, luminescence, single concentration. shares compounds with Mdm2 MdmX PPI. Mdm2-MdmX binding, luminescent assay. inhibition, % at 8 µM. 10,000 tested, 55% active. AID 489028, 2010; in the data active = inhibition above about 40%
FLuc counter = full-length luciferase signal inhibition, confirmation, counter-screen for Mdm2/MdmX interaction inhibitor project, cell-based, single concentration, SaOS-2 | shares compounds with Mdm2 MdmX PPI | SaOS-2 full-length luciferase counterscreen, luminescence | inhibition, % at 8 µM | 6,200 tested, 77% active | AID 504607, 2011;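 active = mean inhibition at 8 µM reaching about 37%, which flags the compound as non-specific, limit read from the data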;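 also: p53-null SaOS-2 cells with luciferase driven by a doxycycline-inducible promoter; compound on cells about two nights before reading with doxycycline added after day one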
Hits are given with their value; i = inactive; ? = inconclusive; nt = no result shown.

SMILES	697 NFkB inh	CSC inhib	Mdm2 MdmX PPI	aSyn 5UTR inh	Gli-Sufu antag	Jurkat NFkB inh	Mdm2 MdmX conf	FLuc counter
CN(C)CCNS(=O)(=O)c1ccc(N2CCN(c3ccc(F)cc3)CC2)c([N+](=O)[O-])c1	i	i	i	i	i	i	nt	nt
COC(=O)c1sc(-c2ccccc2)cc1NC(=O)c1ccc(OC)cc1	i	i	75.5	i	i	i	i	nt
CN1CCCC(CN2c3ccccc3Sc3ccccc32)C1 (stereo not drawn)	i	i	51	i	i	i	i	nt
CS(=O)(=O)c1ccc(Cl)c(NC(=O)CSc2nc3ccccc3c(=O)n2Cc2ccco2)c1	i	i	i	i	i	i	nt	nt
COc1ccc(-c2ccc(C(C)=O)cc2)cc1[C@H]1[C@@H]2C=CCC[C@@]2(C)C(=O)N1Cc1ccccc1	i	i	i	nt	i	i	nt	nt
Cc1ccc(NC(=O)C2CC2C)cc1S(=O)(=O)N1CCOCC1 (stereo not drawn)	i	i	i	i	i	i	nt	nt
Oc1ccccc1CNc1ccc(Br)cn1	i	i	78	i	i	i	68	i
CC(C)Oc1ccccc1C1(c2ccccc2)NC(=O)NC1=O (stereo not drawn)	i	i	i	i	i	i	nt	nt
Cn1c(NCC(O)c2ccccc2)nc2c1c(=O)n(Cc1ccc(Cl)c(Cl)c1)c(=O)n2C (stereo not drawn)	i	i	63	i	i	i	i	nt
COCCN(CCOC)S(=O)(=O)c1ccc(C(=O)Nc2sc3c(c2C(N)=O)CCCCC3)cc1	i	nt	81.9	i	i	i	56.6	116.4
COc1ccc(OC)c(/C=C/C(=O)N2C(=O)c3cccc(N)c3C2=O)c1	i	i	63	i	i	i	48	i
O=C(NCCCc1ccccc1)c1c(O)nc2sccn2c1=O	i	i	75	i	i	i	57	52
CCc1ccc2c(c1)C(=O)c1ccccc1C2=O	i	i	i	i	i	i	nt	nt
Cc1sc2ncnc(N3CCC(C(=O)Nc4nc(-c5cccs5)cs4)CC3)c2c1C	i	i	86	i	i	i	93	43
CC(C)C[C@H]1CN=C(Nc2ccccc2)N1CCc1cccc(F)c1	i	i	57.9	nt	i	i	i	nt
O=C(Nc1cc(=O)[nH]c(=O)[nH]1)c1cc(Cl)ccc1Cl	i	i	64	i	i	i	56	58
CCOC(=O)C1CCN(c2cc3c(cc2NC(=O)c2ccc(OC)c(OC)c2)n(C)c(=O)n3C)CC1	i	i	65.0	i	i	i	i	nt
Cc1cc2nn(-c3ccc(F)cc3)nc2cc1N	i	i	i	i	i	i	nt	nt
Cc1[nH]c2ccccc2c1/C=N/Nc1nc2ccccc2[nH]1	i	i	62	i	i	i	i	nt
COc1ccc(OCc2cc(=O)c3ccc4c(c3o2)C=CC(C)(C)O4)cc1OC	i	i	i	nt	i	i	nt	nt
O=c1c2ccccc2sn1-c1ccccc1	i	i	76.0	i	i	i	i	nt
CCn1c(SCC(=O)Nc2cc(C)on2)nc2c([nH]c3ccccc32)c1=O	i	i	65	i	i	i	i	nt
CS(=O)(=O)N1N=C(c2ccc(Br)cc2)CC1c1ccc2c(c1)OCO2 (stereo not drawn)	i	i	i	i	i	i	nt	nt
Cc1nc(N)sc1C(=O)N/N=C/c1c[nH]c2ccccc12	i	i	51	i	i	i	i	nt
COc1ccccc1C(=O)N/C(=C\c1cn(C)c2ccccc12)C(=O)N1CCCC1	i	i	i	i	i	i	nt	nt
SMILES	697 NFkB inh	CSC inhib	Mdm2 MdmX PPI	aSyn 5UTR inh	Gli-Sufu antag	Jurkat NFkB inh	Mdm2 MdmX conf	FLuc counter
Cc1cc(CN(C)C(=O)c2ccc3nc(Cc4ccccc4F)oc3c2)on1	i	i	i	i	i	i	nt	nt
COCCN=C1Sc2nc3cc4c(cc3cc2CN1CC1CCCO1)OCO4 (stereo not drawn)	i	i	i	i	i	i	nt	nt
COC(=O)c1c(-c2c(Cl)cccc2Cl)noc1C(=O)NNC(=O)N(C)C	i	i	i	i	i	i	nt	nt
CC1(C)C(/C=C/C=C/C=C/C=C2\N(CCCCS(=O)(=O)O)c3ccc4ccccc4c3C2(C)C)=[N+](CCCCS(=O)(=O)[O-])c2ccc3ccccc3c21	i	i	i	nt	i	i	nt	nt
Cc1cc(OCC(=O)Nc2nnc(C3CC3)s2)ccc1[N+](=O)[O-]	i	i	i	nt	i	i	nt	nt
CN(C)CCCNC(=S)N(CCO)Cc1cc2cc3c(cc2[nH]c1=O)OCO3	i	i	i	i	i	i	nt	nt
COc1ccc(OC)c(/C=N/NC(=O)c2[nH]ncc2Br)c1	i	i	i	i	i	i	nt	nt
CC(=O)c1ccc(NC(=O)Nc2ccc3c(c2)N(C)C(=O)CS3)cc1	i	i	69.0	i	i	i	i	nt
O=C(NCC(=O)N1CCOCC1)c1ccc(Cl)c(Cl)c1	i	i	i	nt	i	i	nt	nt
CC1CCCCN1CCNC(=O)c1ccc2c(=O)n(Cc3ccc(Cl)cc3)c(=S)[nH]c2c1 (stereo not drawn)	i	i	78	i	i	i	i	nt
CC(C)(C)OC(=O)NCCCC[C@H](NC(=O)c1[nH]cnc1C(=O)Nc1ccc(Cl)cc1)C(=O)OC(C)(C)C	i	i	56	i	i	i	i	nt
CCN1CCN(Cc2ccc(NC(=O)c3ccc(C)c(NC(=O)c4ccno4)c3)cc2C(F)(F)F)CC1	i	i	63.2	67.1	i	i	42.6	56.7
C#CCOCCOCCOCCNc1nc(N2CCN(C(=O)CCCCCCCCCCNC(=O)[C@H]([C@@H](C)CC)n3cc(CCCCCN)nn3)CC2)nc(N2CCN(C(=O)CCCCCCCCCCNC(=O)[C@@H]([C@H](C)CC)n3cc(CCCCCN)nn3)CC2)n1	i	167	100	nt	nt	i	63	i
CCOc1ccc(S(=O)(=O)N(CC)CC(=O)NCc2cccnc2)cc1C	i	i	i	i	i	i	nt	nt
COC(=O)c1c(-c2ccc(OC)c(OC)c2)csc1N	i	i	i	i	i	i	nt	nt
CCc1ccc2c(c1)C1(C(=O)N2)N2CCCC2C(C(=O)c2ccc3ccccc3c2)C12C(=O)Nc1ccccc12 (stereo not drawn)	i	159	91	i	i	i	i	91
Cc1ccc(CNC(=O)/C=C/c2ccccc2Cl)cc1	i	i	i	i	i	i	nt	nt
